These results are taken from PubChem BioAssay (NCI).

Common to all, as to assay: NCI-60 one-dose screen, 48 h (100 = growth as untreated, 0 = no growth, -100 = all killed)
Holding throughout (settings): 10 µM unless noted

Test [1] concerns HCT-15 colon.
For test [2], the system named is HT29 colon.
In test [3] the test system is SNB-19 CNS.
Test [4] relates to U251 CNS.
Test [5] concerns PC-3 prostate.
Test [6] relates to SK-MEL-5 melanoma.
Test [7] deals with UACC-62 melanoma.
In test [8] the test system is LOX IMVI melanoma.
Test [9] relates to SK-MEL-28 melanoma.
Test [10] deals with SK-MEL-2 melanoma.
In test [11] the test system is EKVX NSCLC.
The subject of test [12] is SN12C renal.
In test [13] the test system is UO-31 renal.
Test [14] relates to TK-10 renal.
Test [15] relates to ACHN renal.
Test [16] concerns CAKI-1 renal.
Test [17] relates to A498 renal.
The test system of test [18] is CCRF-CEM leukemia.
For test [19], the system named is MOLT-4 leukemia.

About 83,000 compounds went through this panel and 20% of them were active in at least one assay; those are over-represented in the sample as a whole.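 Cell lines were cultured in 96-well plates, exposed to a single compound concentration, and assessed for percent growth 48 hours later.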 A number with no mark means an inactive call. Calls of active or inactive are those of the source. Rule for the calls: active = growth percent below 10; inactive = the rest.

Regarding `Cc1cc(N/N=C/c2nc(-c3ccc(Br)cc3)oc2C)c2cc(Cl)ccc2n1`, the growth in test [1] is 37.9%; in [2], 13.5%; in [3], 60.1%; in test [4] it was 13.9%; in test [5], 80.7%; in test [6] it was 92.6%. Moreover, the growth was 82.9% in test [7]; 20.8% in [8]; 60.7% in [9]; 110% in test [10]; 95.7% in test [11]; 48.4% in test [12]. Moreover, the growth is 86.6% in test [13]; 114% in test [14]; 86.9% in [15]; 96.2% in [16]; 85.5% in test [17]; -16.6% (active) in test [18]. Moreover, in test [19], the growth is 3.49% (active).

As for `CN(C[C@H]1Cc2c(cccc2N2CCN(Cc3ccccn3)CC2)CN1)[C@H]1CCCc2cccnc21`, the growth in test [1] was 37.3%; in [2], 36.9%; in test [3], 57.6%; in [4], 32.5%; in test [5] it was 45.7%; in test [6], 55.8%. Also, the growth in test [7] is 85.1%; in test [8], 44.9%; in test [9], 88.5%; in test [10], 73.2%; in [11], 54.8%; in test [12] it was 53.5%. Besides, the growth in [13] was 20.1%; in test [14], 58.7%; in [15], 43.2%; in test [16], 42.8%; in test [17], 65.9%; in [18], 41.2%. The growth in [19] was 41%.

For `Cn1cnc2c(N3CCN(C(=O)OCc4ccc5c(Cl)cc(Cl)c(O)c5n4)CC3)nc(Cl)nc21`, the growth in test [1] is 30.5%; in test [2], 113%; in test [3], 60.3%; in [4], 38.6%; in test [5] it was 54.8%; in [6], 41.6%. Also, the growth in test [7] is 53.7%; in [8], 44.5%; in [9] it was 68.5%; in test [10] it was 81%; in test [11], 66.9%; in test [12] it was 63%. In addition, the growth in test [13] is 48.2%; in test [14], 96%; in test [15], 48.4%; in test [16], 63.8%; in [17] it was 62.7%; in test [18], 37.6%. The growth in test [19] was 59.5%.

For `O=C1/C(=C/c2ccc(Cl)cc2)CN(C(=O)CCN2CCC(=NO)CC2)C/C1=C\c1ccc(Cl)cc1`, the growth in test [1] is -90.9% (active); in test [2], -71.8% (active); in [3], -93.2% (active); in test [4], -91.1% (active); in [5] it was -55.2% (active); in test [6], -84.8% (active). The growth is -75.4% (active) in test [7]; -92.7% (active) in [8]; -89.7% (active) in [9]; -68.4% (active) in [10]; -46.5% (active) in [11]; -75.2% (active) in test [12]. The growth in test [13] was -92.5% (active); in [14] it was -74.7% (active); in [15], -61.5% (active); in [16] it was -73.9% (active); in [17] it was -59.8% (active); in [18], -23.3% (active). For the same compound, the growth in test [19] is -12.4% (active).

For the compound `CCOC(=O)C1C(=O)C=C(c2ccc(OC)cc2)CC1c1sc(N(C)Cc2ccccc2)nc1Cl` (configuration not stated), the growth in test [1] was 93.3%; in test [2], 88.1%; in test [3], 74.1%; in test [4], 84.8%; in test [5], 62.9%; in [6], 81%. Further, the growth is 46.1% in test [7]; 92.1% in test [8]; 93.7% in [9]; 74.3% in [10]; 82.4% in test [11]; 79.8% in [12]. Further, the growth is 54.2% in test [13]; 93.7% in test [14]; 73.8% in test [15]; 76.7% in [16]; 93.6% in [17]; 86.5% in test [18]. For the same compound, the growth in [19] was 61.5%.

As to `CCCCCCCCCCCCNC(=O)[C@H]1CSC(c2cc3ccccc3s2)N1` (some centres not stated), the growth in [1] is -34.1% (active); in [2], -8.26% (active); in test [3], 51.2%; in test [4], -78.9% (active); in test [5] it was -17.4% (active); in [6], 57.9%. In addition, the growth in [7] is -76.2% (active); in test [8], -85.7% (active); in test [9], -89% (active); in test [10] it was -45.7% (active); in test [11], -59.6% (active); in [12] it was -16.1% (active). The growth in test [13] is -82.6% (active); in test [14], -78.7% (active); in test [15], 17.5%; in [16], 74.7%; in test [17], 98.9%; in test [18], -45.5% (active). The growth in test [19] was -63.3% (active).

Take `C=C1CCC2C3(C)COC(C)(C)OC3CCC2(C)C1C/C=C1/C(=O)OCC1Oc1ccccc1OC` (configuration not stated): the growth in [1] is 43%; in test [2], 56.4%; in [3], 88.7%; in test [4], 100%; in [5], 90.5%; in [6], 95.4%. Moreover, the growth is 80.4% in test [7]; -3.97% (active) in test [8]; 101% in [9]; 95.6% in test [10]; 96.5% in [11]; 84.2% in test [12]. The growth in test [13] was 83.5%; in test [14] it was 139%; in [15] it was 79.9%; in test [16] it was 90.6%; in test [17] it was 110%; in test [18] it was 13.3%. In addition, in test [19], the growth was 77.7%.

With `COc1ccc(-c2cc(-c3ccccc3)nc(SCCCC(=O)NO)n2)cc1OC`, the growth was 16.5% in [1]; 15.1% in [2]; 20% in test [3]; 1.87% (active) in test [4]; 13% in test [5]; -69.8% (active) in test [6]. The growth in [7] is -22.3% (active); in [8], -61.6% (active); in test [9] it was 21.5%; in [10], -1.51% (active); in test [11], 8.24% (active); in [12] it was 13.8%. Also, the growth in test [13] was -39.6% (active); in [14], 4.89% (active); in test [15], -0.775% (active); in test [16] it was -37.9% (active); in test [17], -24.9% (active); in test [18], 6.42% (active). In test [19], the growth is 2.96% (active).
